High-throughput results (PubChem BioAssay)
The sample as a whole holds a higher share of hits than the screen did.
Sa growth inh: S. aureus growth inhibition at 42 and 30 °C, primary screen, LtaS inhibitor project, RN4220, two temperatures; OD600, 20 h, 42 °C; active compounds read low; relative growth, % (no concentration beside the values); AID 720641, 2013; actives 0.53% (n = 170,000);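 active means relative growth at most 50% at the other temperature and 20+ points below 30 °C, or under 10% at both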
Sa helicase inh: inhibitors of S. aureus replicative helicase, primary screen, biochemical, fluorescence unwinding readout | actives 0.05% (n = 120,000) | purified S. aureus helicase, fluorescence unwinding assay | replicative DNA helicase (DnaC/DnaB), Staphylococcus aureus | inhibition, % (no concentration beside the values); in the data active means inhibition above about 25%, passing the limit was not always enough;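 further: 0% = mean of negative control wells and 100% = mean of positive control wells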
* marks the source's active call; other numbers are inactive results; · = not tested or not shown; ! = a repeat was not active.

SMILES | Sa growth inh | Sa helicase inh
CCN(CC)C(=O)Nc1ccc(S(=O)(=O)NC)cc1 | 110.6 | 1.0
N#CCCN/N=C/c1ccc(-c2ccc(SC(F)F)cc2)o1 | 48.4* | -11.0
Cc1ccc(-c2[nH]c3ccccc3c2SCCN)cc1 | · | -17.0
CC(C)c1ccc(NC(=O)CSc2ncn[nH]2)cc1 | 94.2 | -7.0
NC[C@H]1O[C@H](O[C@H]2[C@H](O)[C@@H](O[C@H]3O[C@H](CO)[C@@H](O)[C@H](N)[C@H]3O)[C@H](N)C[C@@H]2N)[C@H](N)C[C@@H]1O | -0.6*! | ·
CCc1c(C)sc2c1CCN(Cc1ccc(F)cc1)C2c1ccccc1 (stereo not given) | -1.1* | ·
CC1=NN(c2nc3ccccc3s2)C(=O)C1 | 92.4 | ·
N#Cc1c(-c2cccnc2)cc2c(c1N)c(=O)oc1ccccc12 | 107.7 | -14.0
Cc1[nH]c2ccccc2c1C(Nc1ccccn1)c1cccs1 (stereo not given) | · | 1.0
Cc1ccc(CS(=O)(=O)c2ncc(Cl)c(C(=O)Nc3nc4ccc(C)cc4s3)n2)cc1 | 92.1 | ·
Cc1ccccc1Cn1nnc2c(=O)[nH]c(C3CCN(C(=O)c4ccc(F)cc4)CC3)nc21 | 19.4 | ·
Cc1ccc(Nc2nc(C(=O)N(C)Cc3ccccc3)cs2)cc1 | 131.2 | -7.0
CCCc1cc(=O)n2[nH]cc(-c3ccc(Cl)cc3)c2n1 | -0.6* | 36.0
Cc1csc2nc(CN(C)Cc3ccccc3)cc(=O)n12 | 104.6 | 19.0
CCCC1CCC(c2ccc(C(N)=O)cc2)CC1 (stereo not given) | 73.6 | -12.0
C[C@H](NC(=O)c1cccc(C(F)(F)F)c1)c1nc2ccccc2[nH]1 | 85.8 | 11.0
Cc1nn(-c2ccccc2)c2nc(-c3cccs3)cc(C(=O)OCC(=O)N3CCCC3)c12 | 96.6 | 9.0
NC(=O)c1c(N)n(-c2cccc(F)c2)c2nc3ccccc3nc12 | 119.5 | 15.0
Nc1nc2ccccc2n1Cc1ccccc1F | 102.2 | -13.0
Cc1ccc(C)c(C(=O)N2CCC(c3nc4c(nnn4Cc4ccccc4)c(=O)[nH]3)CC2)c1 | 3.7* | ·
Cc1nn(C(=O)Nc2ccccc2)c(C)c1Oc1ccccc1 | 124.9 | ·
CCCCn1c(SCc2ccccc2)nc2ccsc2c1=O | 90.3 | ·
COc1ccccc1NC(=O)CCC1CC(=O)OC1c1ccccc1 (stereo not given) | 93.5 | 7.0
CN(C)CCOc1ccc(/C(=C(/CCCl)c2ccccc2)c2ccccc2)cc1 | 7.1*! | ·
Cc1ccc2c(c1)sc(=NC(=O)CN1C(=O)CCC1=O)n2C | · | -12.0
SMILES | Sa growth inh | Sa helicase inh
Cc1cc(C(=O)/C(C#N)=N/Nc2cccc(Cl)c2)n(C(C)(C)C)n1 | 5.4* | 21.0
CCOc1ccc(C(=O)C(C)Sc2nnnn2-c2ccc(OC)cc2)cc1 (stereo not given) | 105.0 | 29.0*
N#CSCC(=O)c1cccs1 | 1.0* | 1.0
Cn1nc(C(=O)N2CCCc3ccccc32)c2ccccc2c1=O | 93.8 | -1.0
O=C(OCC(=O)C12CC3CC(CC(C3)C1)C2)c1ccccc1 | 93.6 | -17.0
CCOC(=O)Nc1ccc2c(COC(=O)C3COc4ccccc4O3)cc(=O)oc2c1 (stereo not given) | 87.1 | -13.0
CCN1CCC(N(C)CCc2ccccc2)CC1 | 98.1 | -15.0
O=C(Cc1coc2ccc3ccccc3c12)Oc1ccc(-c2nnco2)cc1 | 96.5 | 15.0
CCN(CC)C(=O)c1sc(NC(C)=O)c(C(=O)OC)c1C | 87.3 | 6.0
C=CCN(CC=C)Cc1c(O)ccc2c(=O)c(-c3ccccc3Cl)coc12 | 91.7 | 0.0
On1c(-c2ccccc2)cc2ccccc21 | 1.6* | 3.0
CCN1C(=O)/C(=C\c2ccc(-c3ccc(Cl)c(C(=O)O)c3)o2)SC1=S | -0.7* | -80.0
O=C(O)c1ccccc1C(=O)N1CCCc2ccccc21 | 92.1 | ·
CC1CCCN(C(=O)c2cc3ccccc3oc2=O)C1 (stereo not given) | 92.9 | -3.0
Cc1cc(NS(=O)(=O)c2ccc(N=Cc3ccccc3O)cc2)no1 | 33.5 | 2.0
Oc1ccccc1C=Nc1cccc(N=Cc2ccccc2O)c1 | 108.9 | 1.0
O=COC1CCCCC1NS(=O)(=O)c1ccccc1 (stereo not given) | 99.5 | -11.0
Cn1c(-c2ccccc2)c(C(=O)Cn2cnc3sccc3c2=O)c2ccccc21 | 89.7 | -11.0
COCc1cc(=O)n2[nH]cc(-c3ccc(Cl)cc3)c2n1 | 113.5 | 17.0
CC1(C)C2CC=C(CNc3ccc4c(c3)OCO4)C1C2 (stereo not given) | 85.3 | -10.0
CCCNc1ccccc1N | 6.7* | 3.0
CCS(=O)(=O)c1ncc(Cl)c(C(=O)Nc2c(C(=O)Nc3cccc(C)c3)oc3ccccc23)n1 | 116.2 | ·
O=C(CN1CCCCCC1=O)N/N=C/c1c(Cl)nc2sccn12 | 84.8 | 21.0
CN1C(=O)S/C(=C/c2ccc(-c3ccc(C(=O)O)c(Cl)c3)o2)C1=O | 57.5 | 12.0
COc1ccc(N2C(=O)CSC23CCC(C)CC3)cc1 (stereo not given) | 114.0 | 28.0
SMILES | Sa growth inh | Sa helicase inh
CCCOc1ccc(/C=C2/SC(=O)N(CN3CCCCC3)C2=O)cc1 | 67.4 | 9.0
N#C/C(=C\c1ccc(-c2cc(C(F)(F)F)ccc2Cl)o1)C(=O)O | 96.0 | -5.0
CN(Cc1ccccc1)S(=O)(=O)c1ccc2c(c1)n(C)c(=O)c(=O)n2C | 87.5 | -3.0
CSc1nc(NS(=O)(=O)c2cc(C(F)(F)F)cc(C(F)(F)F)c2)nn1C | 96.7 | ·
O=C(CCn1c(=O)c2cccn2c2ccc(F)cc21)NCc1ccccc1 | 85.7 | 35.0
C=C1N(C)c2ccc(NC(=O)c3ccccc3)cc2C1(C)C | 8.3* | -5.0
CC(=NCc1ccccc1)c1sc2ccccc2c1O | 112.0 | 3.0
Cc1ccc(-c2c(CN3CCN(C)CC3)csc2C)cc1 | 6.2* | -10.0
CCOC(=O)c1sc(-c2ccccc2)cc1N | · | 7.0
Cc1cccc(Cn2nnc3c(=O)[nH]c(C4CCN(C(=O)c5ccc(F)cc5)CC4)nc32)c1 | 2.7* | ·
COc1ccc(SCC(=O)O)cc1 | 118.2 | -1.0
Cc1ccc(S(N)(=O)=O)cc1F | 111.0 | -14.0
COc1nncc(-c2cnnc(SC)n2)n1 | 0.1* | 8.0
C[n+]1ccc(/C=C/c2ccc3c(c2)OCO3)c2ccccc21 | 0.0* | -33.0
CCN(CC)c1ccc(NC(=O)CN2CCN(CC(=O)Nc3ccc(Br)cc3)CC2)cc1 | 102.0 | 2.0
Cc1ccc(Nc2cc(=O)[nH]c(=O)[nH]2)cc1C | 8.5* | ·
Cn1c(C2CC(=O)N(c3cccc4ccccc34)C2)nc2ccccc21 (stereo not given) | 0.4* | 6.0
Cc1ccc(Nc2nc(CN(C)CCCc3[nH]nc(N)c3C#N)cs2)cc1 | -1.1* | -11.0
CC(C)(Oc1ccc(Cl)cc1)C(=O)Nc1nccs1 | 94.7 | -9.0
O=C(Nc1cccc(F)c1)NC1CCCC1 | 84.5 | 6.0
O=C(NCc1ccc(Cl)cc1)NC1CCCCC1 | 103.5 | 9.0
COC(=O)c1ccc(-c2ccco2)n1CC(=O)N1CCc2ccccc2C1 | 96.5 | 7.0
CC1CCC(C(C)C)C(NC(=S)Nc2cccc(F)c2)C1 (stereo not given) | -0.8* | ·
COc1ccc(-c2nc(N)sc2-c2ccccc2)cc1 | · | 16.0
